Results filed as inconclusive are left out. The source made the active and inactive calls. The call rests on the fitted dose curve; in most records, active means well fitted curve in the direction sought with a large enough effect; inconclusive means small, poorly fitted or top-dose-only effect, or another doubt; inactive means no such curve, though single readings can be large; an effect the other way counts as inactive or inconclusive.
Columns and labels:
HEK293T [1] = assay: qHTS assay to identify novel small-molecules to repurpose for Merkel cell carcinoma treatment (AID 1296009); conditions: MCC and control cell lines, CellTiter-Glo viability, 72 h; at 44.8 µM (top of the series) unless noted; further: nearly all actives have a fitted effect of over 60% in size
Summary of the method: (§1)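 After compound transfer in DMSO, plates were kept 72 hr at 37 degree celsius. Luminescent ATP signal from CellTiter-Glo served as viability measure, normalized against DMSO and no-cell controls.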

MCC-13 = assay: as above; conditions: MCC and control cell lines, CellTiter-Glo viability, 72 h; series mostly up to 46 µM
Summary of the method: as §1

MCC-26 = assay: as above; conditions: MCC and control cell lines, CellTiter-Glo viability, 72 h; series mostly up to 46 µM
Summary of the method: as §1

MKL-1 = assay: as above; conditions: MCC and control cell lines, CellTiter-Glo viability, 72 h; series mostly up to 46 µM
Summary of the method: as §1

MKL-2 = assay: as above; conditions: MCC and control cell lines, CellTiter-Glo viability, 72 h; series mostly up to 46 µM
Summary of the method: as §1

UISO = assay: as above; conditions: MCC and control cell lines, CellTiter-Glo viability, 72 h; series mostly up to 46 µM
Summary of the method: as §1

WaGa = assay: as above; conditions: MCC and control cell lines, CellTiter-Glo viability, 72 h; series mostly up to 46 µM
Summary of the method: as §1

C33A = assay: Primary qHTS to identify gynecologic anti-cancer compounds using libraries of approved drugs and bioactive compounds (AID 1345084); conditions: Gynecologic cancer cell panel viability, ATPlite luminescence, 48 h; series mostly up to 57.5 µM; further: nearly all actives have a fitted effect of over 55% in size
Summary of the method: (§2)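 Cell viability after 48 h drug treatment, ATPlite luminescence readout; five doses.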

CASKI = assay: as above; conditions: Gynecologic cancer cell panel viability, ATPlite luminescence, 48 h; series mostly up to 57.5 µM
Summary of the method: as §2

Es-2 = assay: as above; conditions: Gynecologic cancer cell panel viability, ATPlite luminescence, 48 h; series mostly up to 57.5 µM
Summary of the method: as §2

HeLa = assay: as above; conditions: Gynecologic cancer cell panel viability, ATPlite luminescence, 48 h; series mostly up to 57.5 µM
Summary of the method: as §2

Hek293T [2] = assay: as above; conditions: Gynecologic cancer cell panel viability, ATPlite luminescence, 48 h, control line for the selectivity index; series mostly up to 57.5 µM
Summary of the method: as §2

JEG-3 = assay: as above; conditions: Gynecologic cancer cell panel viability, ATPlite luminescence, 48 h; series mostly up to 57.5 µM
Summary of the method: as §2

OV90 = assay: as above; conditions: Gynecologic cancer cell panel viability, ATPlite luminescence, 48 h; series mostly up to 57.5 µM
Summary of the method: as §2

PA-1 = assay: as above; conditions: Gynecologic cancer cell panel viability, ATPlite luminescence, 48 h; series mostly up to 57.5 µM
Summary of the method: as §2

SKOV3 = assay: as above; conditions: Gynecologic cancer cell panel viability, ATPlite luminescence, 48 h; series mostly up to 57.5 µM
Summary of the method: as §2

Tov-21-G = assay: as above; conditions: Gynecologic cancer cell panel viability, ATPlite luminescence, 48 h; series mostly up to 57.5 µM
Summary of the method: as §2

Tov112D = assay: as above; conditions: Gynecologic cancer cell panel viability, ATPlite luminescence, 48 h; series mostly up to 57.5 µM
Summary of the method: as §2

CAOV3 = assay: as above; conditions: Gynecologic cancer cell panel viability, ATPlite luminescence, 48 h; series mostly up to 57.5 µM
Summary of the method: as §2

NIH3T3 = assay: qHTS assay to identify novel small-molecules to repurpose for Merkel cell carcinoma treatment (AID 1296009); conditions: MCC and control cell lines, CellTiter-Glo viability, 72 h; at 44.8 µM (top of the series) unless noted; further: nearly all actives have a fitted effect of over 60% in size
Summary of the method: as §1

Measured: Potency

CC(C)C(=O)OCc1cccc(OC(=O)[C@@H]2N3C(=O)[C@@H](NC(=O)Cc4ccccc4)[C@H]3SC2(C)C)c1
inactive: HEK293T [1] | MCC-13 | MCC-26 | MKL-1 | MKL-2 | UISO | WaGa | C33A | CASKI | Es-2 | HeLa | Hek293T [2] | JEG-3 | OV90 | PA-1 | SKOV3 | Tov-21-G | Tov112D

CCOC(=O)NNc1ccc(N(CC)CC(C)O)nn1 (stereo not drawn)
inactive: HEK293T [1] | MCC-13 | MCC-26 | MKL-1 | UISO | WaGa | C33A | CAOV3 | CASKI | Es-2 | HeLa | Hek293T [2] | JEG-3 | OV90 | PA-1 | SKOV3 | Tov-21-G | Tov112D

CN(C)CCN(Cc1ccsc1)c1ccccn1
inactive: MCC-13 | MCC-26 | MKL-1 | MKL-2 | NIH3T3 | UISO | WaGa | C33A | CAOV3 | CASKI | Es-2 | HeLa | Hek293T [2] | JEG-3 | OV90 | PA-1 | SKOV3 | Tov-21-G | Tov112D

O=P(O)(O)OCC(O)CO (stereo not drawn)
inactive: MCC-13 | MCC-26 | MKL-1 | MKL-2 | NIH3T3 | UISO | WaGa | C33A | CAOV3 | CASKI | Es-2 | HeLa | Hek293T [2] | JEG-3 | OV90 | PA-1 | SKOV3 | Tov-21-G | Tov112D

O=C1CC2(CCCC2)CC(=O)N1
inactive: MCC-13 | MCC-26 | MKL-1 | MKL-2 | NIH3T3 | UISO | WaGa | C33A | CAOV3 | CASKI | Es-2 | HeLa | Hek293T [2] | JEG-3 | OV90 | PA-1 | SKOV3 | Tov-21-G | Tov112D

CN(C)CCCOC1(Cc2ccccc2)CCCCCC1
inactive: HEK293T [1] | MCC-13 | MCC-26 | MKL-1 | MKL-2 | UISO | WaGa | C33A | CAOV3 | CASKI | Es-2 | HeLa | Hek293T [2] | JEG-3 | PA-1 | Tov-21-G | Tov112D

COc1ccccc1N1CCN(CCN2C(=O)CC3(CCCC3)CC2=O)CC1
inactive: HEK293T [1] | NIH3T3 | C33A | CAOV3 | CASKI | Es-2 | HeLa | Hek293T [2] | JEG-3 | OV90 | PA-1 | SKOV3 | Tov-21-G | Tov112D

CC(C)(C)NCC(O)COc1ccccc1OCC1CCCO1 (stereo not drawn)
inactive: MCC-13 | MCC-26 | MKL-1 | MKL-2 | NIH3T3 | UISO | WaGa | C33A | CAOV3 | CASKI | Es-2 | HeLa | Hek293T [2] | JEG-3 | OV90 | PA-1 | SKOV3 | Tov-21-G | Tov112D

O=C(c1ccco1)N1CCNCC1
inactive: HEK293T [1] | MCC-13 | MCC-26 | MKL-1 | MKL-2 | UISO | WaGa | C33A | CAOV3 | CASKI | Es-2 | HeLa | Hek293T [2] | JEG-3 | PA-1 | SKOV3 | Tov-21-G | Tov112D

CC(=O)OCC[N+](C)(C)C
inactive: HEK293T [1] | MCC-13 | MCC-26 | MKL-1 | UISO | C33A | CAOV3 | CASKI | Es-2 | HeLa | Hek293T [2] | JEG-3 | OV90 | PA-1 | SKOV3 | Tov-21-G | Tov112D

Cc1coc2ccccc2c1=O
inactive: MCC-13 | MCC-26 | MKL-1 | MKL-2 | NIH3T3 | UISO | WaGa | C33A | CAOV3 | CASKI | Es-2 | HeLa | Hek293T [2] | JEG-3 | OV90 | PA-1 | SKOV3 | Tov-21-G | Tov112D

CCN(CC)C(=O)C1CN2CCc3cc(OC)c(OC)cc3C2CC1OC(C)=O (stereo not drawn)
inactive: HEK293T [1] | MCC-13 | MCC-26 | MKL-1 | MKL-2 | UISO | WaGa | C33A | CASKI | Es-2 | HeLa | Hek293T [2] | JEG-3 | OV90 | PA-1 | SKOV3 | Tov-21-G | Tov112D

COc1ccc2nc(SCc3ncc(C)c(OC)c3C)[nH]c2c1
inactive: MCC-13 | MCC-26 | MKL-1 | MKL-2 | NIH3T3 | UISO | WaGa | C33A | CAOV3 | CASKI | Es-2 | HeLa | Hek293T [2] | JEG-3 | OV90 | PA-1 | SKOV3 | Tov-21-G | Tov112D

C[C@]12CCC(=O)C=C1CC[C@@H]1[C@@H]2[C@@H](O)C[C@@]2(C)[C@H]1CC[C@]2(O)C(=O)COC(=O)CCC(=O)O
inactive: MCC-13 | MCC-26 | MKL-1 | MKL-2 | NIH3T3 | UISO | WaGa | C33A | CAOV3 | CASKI | Es-2 | HeLa | Hek293T [2] | JEG-3 | OV90 | PA-1 | SKOV3 | Tov-21-G | Tov112D

OCCCc1ccccc1
inactive: MCC-13 | MCC-26 | MKL-1 | MKL-2 | NIH3T3 | UISO | WaGa | C33A | CAOV3 | CASKI | Es-2 | HeLa | Hek293T [2] | JEG-3 | OV90 | PA-1 | SKOV3 | Tov-21-G | Tov112D

Cc1oc(-c2ccccc2)nc1CCC(=O)c1ccc(CC2SC(=O)NC2=O)cc1 (stereo not drawn)
inactive: HEK293T [1] | MCC-13 | MCC-26 | MKL-1 | MKL-2 | UISO | C33A | CAOV3 | CASKI | Es-2 | HeLa | Hek293T [2] | JEG-3 | OV90 | PA-1 | SKOV3 | Tov-21-G | Tov112D

CN1C(CSCC(F)(F)F)Nc2cc(Cl)c(S(N)(=O)=O)cc2S1(=O)=O (stereo not drawn)
inactive: MCC-13 | MCC-26 | MKL-1 | MKL-2 | NIH3T3 | UISO | WaGa | C33A | CAOV3 | CASKI | Es-2 | HeLa | Hek293T [2] | JEG-3 | OV90 | PA-1 | SKOV3 | Tov-21-G | Tov112D

COc1cc2c(cc1OC)C(=O)CC2
inactive: MCC-13 | MCC-26 | MKL-1 | MKL-2 | NIH3T3 | UISO | WaGa | C33A | CAOV3 | CASKI | Es-2 | HeLa | Hek293T [2] | JEG-3 | OV90 | PA-1 | SKOV3 | Tov-21-G | Tov112D
